Drawing on PubChem BioAssay (NCATS), this text covers outcome and viability change for two compounds.

Test [1] is described as follows: Nrf2 qHTS screen for inhibitors: Validation (AID 493153; active = well fitted inhibition curve with a large enough effect in the main read-out, with a control signal flat, not every such curve was filed as active). As to conditions: viability change: measured here: cytotoxicity max response. An outline of the steps:
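Dose-response validation uses reporter A549 cells with firefly luciferase under an antioxidant response element. Compounds stay on cells 18-24 h at 37°C, and luminescence indicates Nrf2-driven transcription.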

Test [2] in a line: qHTS for Inhibitors of Cell Surface uPA Generation: Validation Assay (AID 493164).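 Also: RAW 264.7 macrophage cells exposed to compound for 18 h; 0% is about no effect.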 The procedure, abridged: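 RAW 264.7, 4000 cells/well, o/n plating; cpd 7-pt 1:5 dilution 2.45 nM–38.3 uM final; 18 h, 37 C/5% CO2; ATP-Lite, 5 s luminescence exposure.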
The target in test [3] is Galactokinase (Homo sapiens) (UniProt P51570). The test is described as follows: qHTS Validation Assay for Inhibitors of Human Galactokinase (GALK) (AID 493189). Also: 0% is about no effect. The procedure, abridged:
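GALK (5 nM) with 35 uM ATP and 100 uM galactose in HEPES pH 8.0 with MgCl2, NaCl, DTT and BSA. Reaction ran 1 h at room temperature. Residual ATP read by Kinase-Glo Plus luminescence.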

Test [4] in a line: Validation screen for small molecules that induce DNA re-replication in SW480 colon adenocarcinoma cells (AID 504364). Also: 0% is about no effect. An outline of the steps: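 Cells are treated 48 hr with test compound, stained 40 min with Hoechst at 37 C, and scanned for nuclear fluorescence; compounds inducing re-replication increase nuclei with elevated intensity.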
For test [5], the target named is Peptidyl-prolyl cis-trans isomerase NIMA-interacting 1 (Homo sapiens) (UniProt Q13526). The test is described as follows: qHTS Validation Assay to Find Inhibitors of Pin1 (AID 504536; active = well fitted inhibition curve with a large enough effect in the polarisation, with a control signal flat, not every such curve was filed as active; the % refers to the polarisation;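 also: 0% = full Pin1 enzyme wells and -100% = no-enzyme wells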). An outline of the steps: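 Fluorescence polarization competition: compounds (titration) displace HiFluor-488-labeled Pin1-1b peptide from Pin1 (0.3 uM final) in pH 7.5 HEPES buffer with DTT, 10 min at room temperature; %Activity normalized to no-enzyme wells, curves fitted.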
Sequence of Peptidyl-prolyl cis-trans isomerase NIMA-interacting 1 (Homo sapiens) (Q13526 whole entry, looked up): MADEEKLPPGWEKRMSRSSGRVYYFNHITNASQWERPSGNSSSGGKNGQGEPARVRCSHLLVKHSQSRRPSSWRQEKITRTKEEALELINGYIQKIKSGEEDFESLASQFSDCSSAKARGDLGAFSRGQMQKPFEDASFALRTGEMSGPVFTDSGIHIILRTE

Test [6] deals with Phosphoglycerate kinase, glycosomal (Trypanosoma brucei brucei) (UniProt P07378). The test is described as follows: qHTS Validation Assay to Find Inhibitors of Phosphoglycerate Kinase (AID 504547).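 Also: control wells lack PGK and mark full inhibition.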 The source says: NIH Molecular Libraries Probe Production Network [MLPCN]
Sequence of Phosphoglycerate kinase, glycosomal (Trypanosoma brucei brucei) (P07378 whole entry, looked up): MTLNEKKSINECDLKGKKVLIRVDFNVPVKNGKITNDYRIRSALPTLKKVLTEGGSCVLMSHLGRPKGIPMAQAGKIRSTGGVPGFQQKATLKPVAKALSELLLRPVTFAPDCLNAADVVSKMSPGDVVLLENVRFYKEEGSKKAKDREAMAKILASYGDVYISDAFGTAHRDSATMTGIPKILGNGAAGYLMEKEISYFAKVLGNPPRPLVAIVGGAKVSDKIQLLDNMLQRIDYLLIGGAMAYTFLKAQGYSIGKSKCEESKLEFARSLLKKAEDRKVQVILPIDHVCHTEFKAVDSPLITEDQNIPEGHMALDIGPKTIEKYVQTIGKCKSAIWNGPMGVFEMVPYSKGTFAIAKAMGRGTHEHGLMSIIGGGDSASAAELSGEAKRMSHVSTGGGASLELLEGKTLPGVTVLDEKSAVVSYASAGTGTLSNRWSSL
NIH Chemical Genomics Center [NCGC]
PI Name: Malcolm Walkinshaw, University of Edinburgh
Several species of the Trypanosomatidae family of parasitic protozoans cause a spectrum of diseases
throughout the tropical and subtropical world. Sleeping sickness, caused by two subspecies of Trypanosoma brucei, is endemic to areas of sub-Saharan Africa, while Chagas disease, a manifestation of Trypanosoma cruzi infection, is prevalent throughout Central and South America. In addition, many species of Leishmania are responsible for a range of cutaneous and visceral diseases, causing ulcers, destructive lesions and kalaazar, a lethal infection of the viscera. Collectively, these organisms infect 30 million people worldwide (~500 million live in endemic areas), and account for ~130,000 deaths annually. […]
Briefly, 3ul of substrate/PGK buffer (columns 1,2,5-48) are dispensed into Greiner white solid bottom 1536-well assay plates; columns 3-4 receive only TEA buffer as 0x PGK controls. […] Kinase-Glo Plus reagent is added (2ul) and plates incubated for 10 minutes, before being transferred to a ViewLux high-throughput CCD imager (PerkinElmer) wherein single end-point measurements of luminescence are acquired using a clear filter. […]

Test [7] deals with phosphoglycerate mutase (Leishmania major) (UniProt Q4Q090). The test is described as follows: qHTS Validation Assay to Find Inhibitors of Phosphoglycerate Mutase (AID 504548). Also: series mostly up to about 58 µM; % is scaled to controls: 0 for no effect and ±100 for the full control effect. The procedure, abridged:
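Luminescent end-point read-out via Kinase-GloPlus after a 10-minute development. Reaction: 1.25nM Leishmania major PGAM with substrate and compound, 45 minutes at room temperature in TEA buffer (pH 7.6) with MgCl2 and Tween-20.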

Records with an inconclusive call do not appear. Active and inactive are the calls of the source. Unless noted, calls follow the shape of the dose curve; as a rule, active = well fitted curve in the direction sought with a large enough effect; inconclusive = small, poorly fitted or top-dose-only effect, or another doubt; inactive = no such curve, though single readings can be large; an effect the other way counts as inactive or inconclusive.

Sequence of Galactokinase (Homo sapiens) (P51570 whole entry, looked up): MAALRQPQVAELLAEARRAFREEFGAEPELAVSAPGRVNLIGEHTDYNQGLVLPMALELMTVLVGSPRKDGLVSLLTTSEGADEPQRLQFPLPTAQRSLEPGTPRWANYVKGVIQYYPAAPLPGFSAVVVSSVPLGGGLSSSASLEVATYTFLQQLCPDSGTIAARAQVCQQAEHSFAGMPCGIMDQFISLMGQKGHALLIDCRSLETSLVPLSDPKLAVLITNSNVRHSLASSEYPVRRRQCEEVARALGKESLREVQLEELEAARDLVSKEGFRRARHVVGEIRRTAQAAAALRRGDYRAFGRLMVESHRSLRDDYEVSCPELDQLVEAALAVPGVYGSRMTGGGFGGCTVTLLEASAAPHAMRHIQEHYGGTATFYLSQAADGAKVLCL
Sequence of phosphoglycerate mutase (Leishmania major) (Q4Q090 1-553): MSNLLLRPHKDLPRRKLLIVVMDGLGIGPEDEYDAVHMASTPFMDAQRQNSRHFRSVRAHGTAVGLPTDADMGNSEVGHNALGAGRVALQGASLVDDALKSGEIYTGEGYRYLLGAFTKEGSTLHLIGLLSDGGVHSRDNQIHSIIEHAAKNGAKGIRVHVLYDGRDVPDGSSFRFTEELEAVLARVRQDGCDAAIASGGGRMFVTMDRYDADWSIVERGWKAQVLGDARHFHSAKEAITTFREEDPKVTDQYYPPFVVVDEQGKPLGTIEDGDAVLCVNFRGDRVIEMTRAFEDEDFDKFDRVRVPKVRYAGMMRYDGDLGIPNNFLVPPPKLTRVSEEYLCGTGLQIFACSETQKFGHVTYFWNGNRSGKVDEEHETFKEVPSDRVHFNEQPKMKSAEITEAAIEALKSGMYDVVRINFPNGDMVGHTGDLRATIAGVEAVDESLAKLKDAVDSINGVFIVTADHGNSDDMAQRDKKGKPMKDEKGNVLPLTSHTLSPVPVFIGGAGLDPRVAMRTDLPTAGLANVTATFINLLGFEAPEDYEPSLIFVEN

Turning to `CN1Cc2c(N)cccc2C(c2ccccc2)C1` (stereo not given), the call in test [1], in test [2], in test [3], in test [4], in test [5] and in test [6] was inactive. Besides, the outcome in test [7] was inactive. Moreover, the viability change in test [1] was found to be 7.68%.

As to `CC[N+](C)(C)Cc1ccccc1Br`, the compound was called inactive in test [3] and in test [4].
